Targets with a hit are over-represented here; the source holds about 8,800 in all. About 0.5% of all pairs of compound and target were hits.
Tests used:
Assay in all cases: log2 fold change, soluble protein after heating vs DMSO (PISA); higher = thermal stabilisation; K562 lysate, 10 uM; active = over 0.2 and 3.5 SD of the protein, either way, in both replicates (recomputed)
erlotinib = compound: C#Cc1cccc(Nc2ncnc3cc(OCCOC)c(OCCOC)cc23)c1 [erlotinib]
How it was run: (§1)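 Quantification was by TMTpro 16plex LC-MS/MS with equalised channel sums, applied to the supernatant after 21,000xg for 90 min. Samples were crude K562 extract at 1 mg/mL protein in PBS pH 7.4 with 1 mM MgCl2, treated with 10 μM compound for 30 min, heated for 3 min across 48°C-58°C, pooled and brought to 0.5% NP-40 at 4°C. Values are log-two fold changes in thermal stability relative to solvent controls, from duplicates.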

[1] = compound: C/C(=N\NC(=O)C1=CC(=CC=C1)S(=O)(=O)N2CCOCC2)/C3=C(C=CC(=C3)Cl)O
How it was run: as §1

[2] = compound: C1=CC(=CC=C1C2=NC3=C(N2)C=C(C=C3)C(=O)N)OC4=CC=C(C=C4)Cl
How it was run: as §1

[3] = compound: C1=CC2=C(C=CC(=C2)/C=C\3/C(=O)NC(=NCC4=CC=CS4)S3)N=C1
How it was run: as §1

[4] = compound: C1=CC2=NC=CN=C2C=C1/C=C/3\C(=O)NC(=O)S3
How it was run: as §1

[5] = compound: C1=CC=C(C=C1)C2=NC(=C(N2)C3=CC=NC=C3)C4=CC(=C(C=C4)Cl)O
How it was run: as §1

[6] = compound: C1=CC=C2C(=C1)C3=NNC4=CC=CC(=C43)C2=O
How it was run: as §1

[7] = compound: C1CCN(C1)C(=O)NC2=CC=CC(=C2)NC3=NC=C(C(=N3)NCCC4=CN=CN4)Br
How it was run: as §1

[8] = compound: C1CN(CCC1(CC2=CC=C(C=C2)Cl)N)C3=NC=NC4=C3C=CN4
How it was run: as §1

IRAK-1-4 Inhibitor I = compound: C1COCCN1CCN2C3=CC=CC=C3N=C2NC(=O)C4=CC(=CC=C4)[N+](=O)[O-] [IRAK-1-4 Inhibitor I]
How it was run: as §1

ibrutinib = compound: C=CC(=O)N1CCC[C@@H](n2nc(-c3ccc(Oc4ccccc4)cc3)c3c(N)ncnc32)C1 [ibrutinib]
How it was run: as §1

[9] = compound: CC(=O)c1cnc2ccc(-c3cc(Cl)c(O)c(Cl)c3)nc2c1N[C@H]1CC[C@H](CN(C)C)CC1
How it was run: as §1

ralimetinib = compound: CC(C)(C)Cn1c(N)nc2ccc(-c3[nH]c(C(C)(C)C)nc3-c3ccc(F)cc3)nc21 [ralimetinib]
How it was run: as §1

[10] = compound: CC(C)(O)CC(=O)NCCn1ccc2ncnc(Nc3ccc(Oc4cccc(C(F)(F)F)c4)c(Cl)c3)c21
How it was run: as §1

[11] = compound: CC(C)C1=C2N=C(C=C(N2N=C1)NCC3=CC=CC=C3)NCCCCCCN
How it was run: as §1

[12] = compound: CC1=C(C(CC(=O)N1)C2=CC=C(C=C2)C(F)(F)F)C(=O)NC3=C(C=C4C(=C3)C=NN4)F
How it was run: as §1

[13] = compound: CC1=C(C2=C(C=C1)C(=O)C3=CC=CC=C3N2CCCN)C
How it was run: as §1

[14] = compound: CC1=C(C=C(C=C1)NC(=O)C2=CC(=CC=C2)C(C)(C)C#N)NC3=CC4=C(C=C3)N=CN(C4=O)C
How it was run: as §1

[15] = compound: CC1=C(C=C(C=C1)NC(=O)C2=CC(=CC=C2)N(C)C)NC(=O)C3=CC=C(C=C3)O
How it was run: as §1

[16] = compound: CC1=CC=C(C=C1)SC2=C3C=C(SC3=CN=C2)C(=O)N
How it was run: as §1

Measured: log2 fold change

GEMIN4 (UniProt P57678)
UniProt P57678, sequence (P57678 whole entry, looked up): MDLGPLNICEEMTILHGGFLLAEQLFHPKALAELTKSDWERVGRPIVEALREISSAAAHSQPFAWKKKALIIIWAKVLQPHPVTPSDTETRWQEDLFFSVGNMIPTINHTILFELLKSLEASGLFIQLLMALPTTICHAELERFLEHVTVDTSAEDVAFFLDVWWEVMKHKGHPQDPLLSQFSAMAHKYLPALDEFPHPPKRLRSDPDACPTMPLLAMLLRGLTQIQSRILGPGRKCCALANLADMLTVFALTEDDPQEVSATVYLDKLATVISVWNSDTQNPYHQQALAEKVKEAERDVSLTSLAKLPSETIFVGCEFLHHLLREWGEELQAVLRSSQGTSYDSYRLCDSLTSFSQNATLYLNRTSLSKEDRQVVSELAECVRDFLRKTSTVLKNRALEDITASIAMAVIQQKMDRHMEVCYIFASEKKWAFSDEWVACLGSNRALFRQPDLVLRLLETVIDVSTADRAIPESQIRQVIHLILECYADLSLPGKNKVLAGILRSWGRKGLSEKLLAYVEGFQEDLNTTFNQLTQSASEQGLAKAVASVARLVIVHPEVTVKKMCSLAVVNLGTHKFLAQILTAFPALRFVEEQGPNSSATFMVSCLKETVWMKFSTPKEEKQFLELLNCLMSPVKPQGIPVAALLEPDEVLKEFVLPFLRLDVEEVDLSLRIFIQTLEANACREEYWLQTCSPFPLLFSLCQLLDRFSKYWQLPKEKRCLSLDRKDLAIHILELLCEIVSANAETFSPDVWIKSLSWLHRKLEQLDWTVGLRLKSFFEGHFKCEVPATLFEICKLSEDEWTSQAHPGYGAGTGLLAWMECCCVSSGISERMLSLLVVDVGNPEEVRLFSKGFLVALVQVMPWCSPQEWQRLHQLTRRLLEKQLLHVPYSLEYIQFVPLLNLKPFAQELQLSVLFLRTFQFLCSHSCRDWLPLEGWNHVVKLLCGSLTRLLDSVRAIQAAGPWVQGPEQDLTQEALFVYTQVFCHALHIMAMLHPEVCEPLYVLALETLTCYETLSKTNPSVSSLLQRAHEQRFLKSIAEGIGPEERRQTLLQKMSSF
inactive: erlotinib 0.023 | [1] -0.029 | [2] -0.036 | [3] 0.046 | [4] 0.038 | [5] -0.017 | [6] -0.032 | [7] -0.004 | [8] 0.018 | IRAK-1-4 Inhibitor I -0.023 | ibrutinib 0.003 | [9] -0.028 | ralimetinib 0.056 | [10] 0.001 | [11] 0.051 | [12] 0.007 | [13] -0.048 | [14] -0.005 | [15] 0.059 | [16] 0.011

EPB41 (UniProt P11171)
inactive: erlotinib -0.024 | [1] -0.021 | [2] -0.068 | [3] 0.006 | [4] -0.005 | [5] 0 | [6] 0.014 | [7] 0.004 | [8] 0.008 | IRAK-1-4 Inhibitor I -0.028 | ibrutinib 0.01 | [9] 0.026 | ralimetinib 0.009 | [10] 0.012 | [11] -0.003 | [12] -0.001 | [13] 0.018 | [14] -0.023 | [15] 0.01 | [16] 0.044

EPHX2 (UniProt P34913)
inactive: erlotinib -0.024 | [1] 0.133 | [2] 0.156 | [3] 0.036 | [4] -0.023 | [5] -0.014 | [6] 0.014 | [7] 0.077 | [8] -0.002 | IRAK-1-4 Inhibitor I -0.014 | ibrutinib 0.051 | [9] -0.002 | ralimetinib -0.001 | [10] -0.02 | [11] 0.099 | [12] 0.004 | [13] -0.006 | [14] 0.11 | [15] 0.06 | [16] 0.051

DSTN (UniProt P60981)
UniProt P60981, sequence (P60981 whole entry, looked up): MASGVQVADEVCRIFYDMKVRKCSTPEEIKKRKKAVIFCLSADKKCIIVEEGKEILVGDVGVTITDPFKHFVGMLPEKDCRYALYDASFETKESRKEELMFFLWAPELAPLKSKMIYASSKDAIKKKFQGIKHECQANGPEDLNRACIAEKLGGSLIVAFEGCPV
inactive: erlotinib -0.038 | [1] -0.027 | [2] -0.007 | [3] 0.014 | [4] 0.013 | [5] 0 | [6] 0.005 | [7] -0.021 | [8] -0.012 | IRAK-1-4 Inhibitor I -0.007 | ibrutinib -0.011 | [9] -0.013 | ralimetinib -0.004 | [10] 0.038 | [11] -0.006 | [12] -0.001 | [13] 0.045 | [14] -0.005 | [15] -0.012 | [16] -0.003

FXR1 (UniProt P51114)
UniProt P51114, sequence (P51114 whole entry, looked up): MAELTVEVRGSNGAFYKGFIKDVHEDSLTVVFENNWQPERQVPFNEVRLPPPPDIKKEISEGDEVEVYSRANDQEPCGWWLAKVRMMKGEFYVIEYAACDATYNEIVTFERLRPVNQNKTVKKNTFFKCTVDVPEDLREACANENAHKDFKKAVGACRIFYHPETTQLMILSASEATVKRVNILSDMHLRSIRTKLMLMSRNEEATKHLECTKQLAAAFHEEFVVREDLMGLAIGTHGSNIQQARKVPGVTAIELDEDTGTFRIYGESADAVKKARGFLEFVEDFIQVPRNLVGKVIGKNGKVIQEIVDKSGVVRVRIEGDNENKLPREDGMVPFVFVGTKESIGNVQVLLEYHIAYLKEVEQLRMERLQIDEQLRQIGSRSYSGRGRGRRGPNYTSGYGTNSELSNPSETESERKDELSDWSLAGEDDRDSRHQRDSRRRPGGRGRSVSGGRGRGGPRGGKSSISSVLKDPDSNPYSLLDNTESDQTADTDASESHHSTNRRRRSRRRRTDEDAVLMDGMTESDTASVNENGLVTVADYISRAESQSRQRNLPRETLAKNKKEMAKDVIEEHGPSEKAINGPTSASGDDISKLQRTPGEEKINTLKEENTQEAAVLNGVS
inactive: erlotinib 0.041 | [1] 0.012 | [2] -0.039 | [3] -0.011 | [4] -0.024 | [5] 0.002 | [6] -0.082 | [7] -0.015 | [8] -0.008 | IRAK-1-4 Inhibitor I -0.057 | ibrutinib 0.023 | [9] -0.011 | ralimetinib -0.017 | [10] 0.032 | [11] 0.002 | [12] 0.014 | [13] -0.006 | [14] -0.01 | [15] 0.02 | [16] 0.016

DUS3L (UniProt Q96G46)
UniProt Q96G46, sequence (Q96G46 whole entry, looked up): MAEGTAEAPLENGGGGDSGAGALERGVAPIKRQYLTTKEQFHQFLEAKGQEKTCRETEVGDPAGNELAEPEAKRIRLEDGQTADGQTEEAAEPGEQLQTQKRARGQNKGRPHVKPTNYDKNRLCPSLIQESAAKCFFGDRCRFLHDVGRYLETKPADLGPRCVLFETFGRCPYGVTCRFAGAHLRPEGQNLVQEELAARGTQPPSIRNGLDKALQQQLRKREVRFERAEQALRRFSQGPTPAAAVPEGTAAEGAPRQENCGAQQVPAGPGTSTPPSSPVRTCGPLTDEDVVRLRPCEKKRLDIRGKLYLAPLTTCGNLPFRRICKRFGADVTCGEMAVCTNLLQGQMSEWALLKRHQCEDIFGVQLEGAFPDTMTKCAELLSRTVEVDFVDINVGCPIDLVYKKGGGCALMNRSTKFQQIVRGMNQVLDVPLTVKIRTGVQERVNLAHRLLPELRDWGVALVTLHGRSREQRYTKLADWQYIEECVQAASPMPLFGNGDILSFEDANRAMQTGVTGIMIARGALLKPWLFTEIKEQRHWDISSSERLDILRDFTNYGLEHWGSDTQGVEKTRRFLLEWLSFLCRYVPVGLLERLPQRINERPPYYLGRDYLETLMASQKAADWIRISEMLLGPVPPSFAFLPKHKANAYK
inactive: erlotinib -0.009 | [1] -0.001 | [2] 0.048 | [3] 0.059 | [4] 0.013 | [5] 0.032 | [6] -0.013 | [7] -0.012 | [8] -0.007 | IRAK-1-4 Inhibitor I 0.017 | ibrutinib 0.012 | [9] -0.003 | ralimetinib 0.023 | [10] -0.034 | [11] -0.007 | [12] 0.004 | [13] -0.007 | [14] 0.014 | [15] 0.001 | [16] -0.003

GEMIN2 (UniProt O14893)
UniProt O14893, sequence (O14893 whole entry, looked up): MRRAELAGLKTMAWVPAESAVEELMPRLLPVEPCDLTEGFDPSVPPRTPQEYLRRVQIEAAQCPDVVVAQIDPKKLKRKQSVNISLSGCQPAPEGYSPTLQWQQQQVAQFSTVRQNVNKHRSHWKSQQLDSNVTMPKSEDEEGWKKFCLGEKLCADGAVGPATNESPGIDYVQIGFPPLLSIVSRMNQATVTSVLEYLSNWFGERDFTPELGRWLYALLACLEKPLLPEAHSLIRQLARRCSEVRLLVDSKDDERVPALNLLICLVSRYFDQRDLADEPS
inactive: erlotinib 0.032 | [1] 0.047 | [2] -0.001 | [3] 0.053 | [4] 0.028 | [5] 0.015 | [6] -0.11 | [7] -0.007 | [8] 0.011 | IRAK-1-4 Inhibitor I 0.05 | ibrutinib -0.044 | [9] 0.016 | ralimetinib 0 | [10] -0.11 | [11] 0.033 | [12] -0.014 | [13] -0.025 | [14] -0.045 | [15] 0.006 | [16] 0.026

GCLM (UniProt P48507)
inactive: erlotinib -0.012 | [1] 0.021 | [2] 0.006 | [3] 0.007 | [4] 0.023 | [5] -0.001 | [6] -0.034 | [7] 0.014 | [8] 0.039 | IRAK-1-4 Inhibitor I 0.016 | ibrutinib 0.006 | [9] -0.009 | ralimetinib 0.01 | [10] -0.047 | [11] -0.028 | [12] 0.006 | [13] -0.007 | [14] 0.024 | [15] -0.026 | [16] -0.006

FOXJ3 (UniProt Q9UPW0)
UniProt Q9UPW0, sequence (Q9UPW0 whole entry, looked up): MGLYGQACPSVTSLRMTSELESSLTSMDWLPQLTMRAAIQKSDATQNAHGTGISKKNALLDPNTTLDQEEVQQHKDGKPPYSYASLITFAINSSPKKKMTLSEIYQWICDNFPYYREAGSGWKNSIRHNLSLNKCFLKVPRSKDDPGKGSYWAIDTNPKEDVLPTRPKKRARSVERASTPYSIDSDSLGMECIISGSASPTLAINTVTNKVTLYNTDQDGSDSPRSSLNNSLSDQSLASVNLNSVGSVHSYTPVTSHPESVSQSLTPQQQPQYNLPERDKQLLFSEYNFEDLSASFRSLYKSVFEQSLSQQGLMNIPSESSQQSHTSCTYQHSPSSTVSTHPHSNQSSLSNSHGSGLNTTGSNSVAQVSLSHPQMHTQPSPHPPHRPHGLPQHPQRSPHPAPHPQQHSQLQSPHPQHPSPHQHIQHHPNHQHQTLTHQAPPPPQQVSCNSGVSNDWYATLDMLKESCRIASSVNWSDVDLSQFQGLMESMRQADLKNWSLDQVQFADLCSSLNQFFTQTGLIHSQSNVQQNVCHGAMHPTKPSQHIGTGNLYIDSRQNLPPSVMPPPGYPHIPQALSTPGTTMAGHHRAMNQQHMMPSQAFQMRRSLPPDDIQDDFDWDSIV
inactive: erlotinib 0.018 | [1] 0.085 | [2] -0.015 | [3] -0.001 | [4] 0.014 | [5] 0.032 | [6] -0.01 | [7] -0.035 | [8] -0.013 | IRAK-1-4 Inhibitor I -0.025 | ibrutinib -0.003 | [9] 0.002 | ralimetinib -0.021 | [10] -0.08 | [11] 0.047 | [12] -0.026 | [13] -0.022 | [14] 0.071 | [15] 0.025 | [16] 0.006

FAM204A (UniProt Q9H8W3)
inactive: erlotinib -0.021 | [1] -0.018 | [2] -0.014 | [3] 0.11 | [5] 0.018 | [6] -0.008 | IRAK-1-4 Inhibitor I 0.01 | ralimetinib -0.12 | [10] 0.061 | [11] -0.117 | [14] 0.174 | [15] -0.002

DUSP22 isoform 2 (UniProt Q9NRW4)
UniProt Q9NRW4, sequence (Q9NRW4 whole entry, looked up): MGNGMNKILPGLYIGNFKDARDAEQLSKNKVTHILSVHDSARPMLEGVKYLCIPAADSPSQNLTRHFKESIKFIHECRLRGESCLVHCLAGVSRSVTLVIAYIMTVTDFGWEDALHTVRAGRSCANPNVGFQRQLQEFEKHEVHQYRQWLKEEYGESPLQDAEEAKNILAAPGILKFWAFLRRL
inactive: erlotinib -0.016 | [1] 0.157 | [2] 0.007 | [3] 0.075 | [4] 0.051 | [5] 0.035 | [6] 0.143 | IRAK-1-4 Inhibitor I -0.028 | ibrutinib -0.059 | [9] 0.043 | ralimetinib 0.007 | [10] 0.02 | [11] -0.092 | [12] 0.177 | [13] -0.046 | [15] 0.081 | [16] 0.007

FOXJ2 (UniProt Q9P0K8)
UniProt Q9P0K8, sequence (Q9P0K8 whole entry, looked up): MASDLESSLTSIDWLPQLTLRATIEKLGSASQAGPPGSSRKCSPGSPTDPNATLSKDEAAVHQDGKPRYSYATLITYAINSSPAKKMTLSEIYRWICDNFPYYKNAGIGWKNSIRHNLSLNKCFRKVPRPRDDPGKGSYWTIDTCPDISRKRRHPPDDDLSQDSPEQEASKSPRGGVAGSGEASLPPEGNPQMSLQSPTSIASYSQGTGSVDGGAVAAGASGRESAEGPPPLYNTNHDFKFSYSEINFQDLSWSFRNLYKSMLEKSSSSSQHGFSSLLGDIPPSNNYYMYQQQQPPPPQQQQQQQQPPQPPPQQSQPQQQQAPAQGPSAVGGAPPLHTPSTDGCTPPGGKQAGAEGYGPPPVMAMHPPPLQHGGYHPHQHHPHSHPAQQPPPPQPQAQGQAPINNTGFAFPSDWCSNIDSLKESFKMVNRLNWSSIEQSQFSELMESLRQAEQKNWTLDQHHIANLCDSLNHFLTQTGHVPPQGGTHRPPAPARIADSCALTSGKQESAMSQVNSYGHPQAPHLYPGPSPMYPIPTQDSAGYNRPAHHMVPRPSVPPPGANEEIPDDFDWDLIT
inactive: erlotinib 0.102 | [2] 0.056 | [4] 0.139 | [5] 0.026 | [7] 0.138 | [8] -0.036 | IRAK-1-4 Inhibitor I -0.03 | ibrutinib -0.045 | ralimetinib 0.02 | [10] -0.035 | [11] 0.091 | [12] 0.041 | [13] -0.129 | [15] 0.108

GAPVD1 (UniProt Q14C86)
inactive: [4] -0.016 | ibrutinib 0.086 | [9] 0.317 | [16] -0.666

FAT1 (UniProt Q14517)
inactive: erlotinib -0.004 | [2] 0.006 | [5] 0.126 | [7] -0.119 | [8] 0.128 | IRAK-1-4 Inhibitor I -0.053 | [9] -0.109 | ralimetinib -0.034 | [10] -0.016 | [11] -0.05 | [14] 0.188 | [15] 0.024 | [16] -0.105

FTSJ1 isoform 2 (UniProt Q9UET6)
inactive: [1] -0.149 | [3] 0.055 | [6] -0.039 | [7] 0.051 | [8] 0.059 | [9] 0.026 | [16] 0.001

EID1 (UniProt Q9Y6B2)
inactive: erlotinib 0.089 | [2] -0.172 | [5] 0.096 | [7] 0.064 | [8] 0.091 | IRAK-1-4 Inhibitor I 0.044 | ralimetinib -0.06 | [10] -0.042 | [11] -0.173 | [12] 0.05 | [13] -0.116 | [15] -0.008

GBA2 (UniProt Q9HCG7)
inactive: erlotinib -0.088 | [2] 0.063 | [4] 0.035 | [5] -0.055 | [7] 0.007 | [8] 0.041 | IRAK-1-4 Inhibitor I 0.01 | ibrutinib -0.071 | [9] -0.046 | ralimetinib 0.082 | [10] -0.097 | [11] 0.042 | [12] -0.037 | [13] 0.077 | [14] 0.004 | [15] 0.08 | [16] 0.021

FAM111A (UniProt Q96PZ2)
UniProt Q96PZ2, sequence (Q96PZ2 whole entry, looked up): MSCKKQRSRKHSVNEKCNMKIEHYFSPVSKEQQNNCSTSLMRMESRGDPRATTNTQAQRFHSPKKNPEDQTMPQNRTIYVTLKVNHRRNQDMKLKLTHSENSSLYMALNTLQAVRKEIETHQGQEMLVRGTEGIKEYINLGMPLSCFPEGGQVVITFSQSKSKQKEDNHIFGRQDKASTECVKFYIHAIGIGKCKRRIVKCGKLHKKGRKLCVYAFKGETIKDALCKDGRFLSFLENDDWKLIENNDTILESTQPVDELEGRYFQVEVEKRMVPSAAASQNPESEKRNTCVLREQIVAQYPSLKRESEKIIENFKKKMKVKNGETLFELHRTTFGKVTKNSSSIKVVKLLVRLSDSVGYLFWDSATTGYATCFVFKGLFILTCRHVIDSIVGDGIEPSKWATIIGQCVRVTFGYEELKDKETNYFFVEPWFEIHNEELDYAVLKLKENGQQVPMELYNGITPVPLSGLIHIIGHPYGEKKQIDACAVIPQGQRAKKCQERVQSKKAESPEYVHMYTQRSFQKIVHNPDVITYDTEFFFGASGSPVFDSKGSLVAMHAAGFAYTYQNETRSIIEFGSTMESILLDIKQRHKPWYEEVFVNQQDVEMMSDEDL
inactive: erlotinib -0.025 | [1] -0.04 | [2] -0.01 | [3] 0.002 | [5] -0.088 | [6] -0.088 | [7] 0.046 | [8] 0.022 | IRAK-1-4 Inhibitor I -0.088 | [9] 0.171 | ralimetinib 0.116 | [10] 0.083 | [11] 0.125 | [13] -0.106 | [14] -0.093 | [15] 0.022 | [16] -0.244

EPN2 (UniProt I3L356)
inactive: [4] -0.143 | ibrutinib 0.105 | [9] -0.021 | [12] 0.102 | [16] 0.097

GCA (UniProt P28676)
UniProt P28676, sequence (P28676 whole entry, looked up): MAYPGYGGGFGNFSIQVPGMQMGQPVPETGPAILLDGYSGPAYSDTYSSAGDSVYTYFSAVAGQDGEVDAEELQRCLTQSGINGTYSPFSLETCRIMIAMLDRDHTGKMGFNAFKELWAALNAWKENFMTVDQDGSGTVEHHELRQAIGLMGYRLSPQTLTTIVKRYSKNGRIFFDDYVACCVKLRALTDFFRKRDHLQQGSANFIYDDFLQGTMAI
inactive: erlotinib -0.115 | [2] -0.037 | [9] -0.134 | [11] 0.191 | [12] 0.173 | [16] 0.123

GART (UniProt C9JZG2)
inactive: [4] 0.092 | [5] 0.007 | [7] -0.025 | [8] -0.011 | IRAK-1-4 Inhibitor I 0.078 | ibrutinib -0.062 | [9] 0.037 | ralimetinib 0.069 | [10] -0.068 | [12] -0.114 | [14] 0.083 | [15] -0.052 | [16] 0.022

Source: the supplement of paper PMC10849652
